The source of these data is ChEMBL document CHEMBL3988442, “University of Dundee, Small-Polar-MMV Screening Library” (2021).

The whole screen tested about 48,000 compounds, of which about 13,000 (27%) showed an effect of 50% or more. The list shows a part of the results.

For the assay, the system named is Wolbachia pipientis. Kind of assay: Anti-Wolbachia Cell-Based Screen. In kind it is functional. Further details: scale not given: in the data most compounds retested in dose-response had high values. As to conditions: 5 µM.
For the compound `CN(C)C(=O)C1CCC2(CCN(C(=O)Nc3ccc(F)cc3)CC2)O1` (stereo not given), the “Percent Effect” value was 104.3%.
The same measure for `COc1cccc(-n2cc(-c3ccnc(N[C@H](CO)C(C)C)n3)cn2)c1`: 4.852%.
The value for `CCOc1ncccc1CN1Cc2ncccc2C1=O` was 24.49%; that for `O=C(c1ccsc1)N1CC(C(=O)N2CCOCC2)C2(CCOCC2)C1` (stereo not given) was -0.6494%; that for `Cn1cc(-c2c(C#N)c(N)nc3c2CCc2[nH]ccc2-3)cn1` was 4.236%.
As to `Oc1ccc(-c2c(-c3ccccc3)ncn2C[C@H]2CCCN2)cc1`, the “Percent Effect” value came to -6.352%.
On to `CC(=O)NC1CCN(c2cc(C3CCNCC3)nc(C)n2)C1` (stereo not given), for which the “Percent Effect” value was -6.629%.
The value for `Cc1nc(CN2CCCC(C)(CO)C2)no1` (stereo not given) was 110.1%; that for `O=C(O)C(F)(F)F.O=C([C@H]1COC[C@H]2CN(C3CCCC3)C[C@H]21)N1CCCCO1` was -5.445%; that for `CN(C)C(C(=O)N1CCC(C#N)CC1)c1ccccc1F` (stereo not given) was -0.3171%.
The same measure for `Cc1ccc(C)c(OC(C)C(=O)NCc2cccnc2)c1` (stereo not given): -19.9%.
The same measure for `CC(=O)N1N=C(COc2ccc(C)cc2)OC1c1ccc(N(C)C)cc1` (stereo not given): 128.5%; for `O=C1NCCN(C(=O)c2cn3ccsc3n2)C1Cc1ccccc1` (stereo not given): -8.073%.
Turning to `Cc1nc(CNC(C(=O)N2CCOCC2)C(C)C)oc1C` (stereo not given), the “Percent Effect” value was -5.352%.
The same measure for `O=C1NCCN1C1CCCN(Cc2coc(-c3ccc(F)cc3)n2)C1` (stereo not given): -1.248%; for `Cc1cccc(C(=O)N2CC[C@@H]3[C@H]2CCC(=O)N3c2ccccc2)n1.O=C(O)C(F)(F)F`: -24.35%; for `CCc1ccsc1C(=O)N(C)CCc1ccncc1`: 33.97%.
The same measure for `CCCN1Cc2ccccc2CC1C(=O)NC` (stereo not given): -1.794%; for `COc1cc(C2(C(=O)N3CCN(CC(C)(C)O)CC3)CC2)ccc1C`: -9.844%.
The same measure for `CCOCCn1c(=O)n(CCC(C)C)c2ncc(C(=O)O)cc21`: -3.937%; for `CC(C(=O)NC1CC1)n1nc(-c2cccs2)cc(N)c1=O` (stereo not given): 130.1%; for `CCn1c(C2CCN(C(=O)c3ccc4sc(C)nc4c3)CC2)n[nH]c1=O`: -3.012%.
Regarding `Cc1c(Br)cccc1CSc1nnc(CO)n1C`, the “Percent Effect” value is reported as 11.11%.
The value for `Cc1ccc(NC(=O)c2nc(N3CCCCC3)ncc2Cl)cc1I` was 14.77%; that for `CSCCC(=O)N1CCCC(n2ccnc2)C1` (stereo not given) was 98.51%; that for `CC(C)N(CC(=O)Nc1ccc(Br)cc1Cl)Cc1cccnc1` was -0.1768%.
The same measure for `O=S(=O)(NCCn1ccc(-c2ccccn2)n1)C1CCCCC1`: 96.49%; for `CC(C)n1cc(C(=O)N2Cc3ccccc3OC3(CCOCC3)C2)cn1`: -9.745%; for `Cc1nn(C)c(N2CCOCC2)c1CNCc1ccnc(N(C)C)c1`: -0.1268%.
The value for `COc1cccc(CCC2CCCN(C(=O)c3ccc(OC)o3)C2)c1` (stereo not given) was -11.16%; that for `Cn1c(Cn2cccn2)nnc1C1CCCN(c2ccncc2)C1` (stereo not given) was -11.32%; that for `CCCc1ccc(CN2CCN(C(=O)NCC)[C@H]3CS(=O)(=O)C[C@H]32)o1` was -11.9%.
As for `CN1CCc2ncc(CNC(=O)c3cccn3C)n2CC1.O=C(O)C(F)(F)F`, the “Percent Effect” value is -7.758%.
The same measure for `Cc1ccnc(OCC(=O)N2CCC(C(N)=O)CC2)n1`: -0.2918%; for `CC(=O)N(Cc1ncc(C)o1)C1CCN(Cc2cc(C)on2)C1` (stereo not given): 118.6%; for `O=C(CO)N1C[C@H]2CC[C@@H]1CN(C1Cc3ccccc3C1)C2`: -7.791%.
Take `N#Cc1cccc(Oc2ccc(CN3CCCC3)cc2Cl)n1`: the “Percent Effect” value was 1.122%.
The value for `O=C(N[C@@H]1CCN(C(=O)c2ccc(F)cc2Cl)C[C@H]1O)c1ccccn1` was -3.407%; that for `O=C(c1cc2c(s1)CCCC2)N1CCCC1Cn1cccn1` (stereo not given) was 141.2%.
The value for `CC1(C)CC(N(Cc2ccccc2)Cc2c[nH]cn2)CC(C)(C)N1.O=C(O)CC(O)(CC(=O)O)C(=O)O` was 113.6%; that for `NC(=O)C1CCN(C(=O)c2ccccc2OCc2ccncc2)CC1` was -0.6716%.
As for `Cc1ccn(-c2ccc(N3CCCN(Cc4ccccc4)CC3)nn2)n1`, the “Percent Effect” value amounted to 1.996%.
Regarding `COCC1CN(Cc2ccc(C)o2)Cc2nnn(C)c21.O=C(O)C(F)(F)F` (stereo not given), the “Percent Effect” value is reported as 3.893%.
As for `CSc1nccn1-c1cccc(C(=O)NCCN2CCS(=O)(=O)CC2)c1`, the “Percent Effect” value came to 100.7%.
The value for `Cc1ccccc1CSc1nc(N)cc(N2CC[C@@H](O)C2)n1` was 2.755%; that for `CC(C)NC(=O)N1C[C@@H](F)[C@@H](OCc2nc3ccccc3o2)C1` was -6.815%; that for `CCc1noc(CN(C)CCC(=O)Nc2ccc(Cl)cc2)n1` was -6.397%.
The same measure for `COC(=O)c1ccc(NC(C)c2ccc3c(c2)NC(=O)CO3)nn1` (stereo not given): 109.1%.
The same measure for `Cc1ccc(CN2Cc3nnn(C)c3C(COCC3CC3)C2)s1.O=C(O)C(F)(F)F` (stereo not given): 100.2%; for `OCCNc1cc(N2CCC(n3cc(C4CCCC4)nn3)CC2)ncn1`: 104%; for `Cc1nc(C2CCCN2C(=O)c2cnns2)no1` (stereo not given): -16.56%.
Regarding `O=C(NCCCn1cncn1)NCC(c1ccco1)N1CCCCC1` (stereo not given), the “Percent Effect” value is on record as 9.107%.
As to `Cc1cnn(C2CN(Cc3noc(-c4ccccc4)n3)C2)c1`, the “Percent Effect” value is recorded as 6.311%.
The same measure for `Cn1ccc(C(=O)N2CCOC(c3ccccc3)C2)cc1=O` (stereo not given): -8.227%; for `COCCN1CC(=O)c2sc(NC(C)C)nc2C1`: 130.5%.
